# Experimental data from the supplement of paper PMC9694430.
# Key:
# Experiment in all cases: thermal shift delta Tm vs DMSO control; higher = stronger stabilization (binding)
# Conditions in all cases: 12.5 µM; protein concentration 2 µM
# LOC_OS01G57100-cb003 = system: LOC_OS01G57100-cb003
# Summary of the method: (§1)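 Heating from 25°C to 95°C at 0.05°C/s, fluorescence was recorded for 19.5 μl wells of 2 μM E. coli-expressed, purified rice kinase domain in 100 mM potassium phosphate pH 7.5, 150 mM NaCl, 10% glycerol and 5 × SYPRO Orange with compound in DMSO. Boltzmann fits gave melting temperatures for this differential scanning fluorimetry assay. The shift reported is the mean of three replicates against the DMSO-only protein.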
# LOC_OS01G60330-cb001 = system: LOC_OS01G60330-cb001
# Summary of the method: as §1
# LOC_OS01G60700-cb002 = system: LOC_OS01G60700-cb002
# Summary of the method: as §1
# LOC_OS01G63280-cb003 = system: LOC_OS01G63280-cb003
# Summary of the method: as §1
# LOC_OS01G67340-cb003 = system: LOC_OS01G67340-cb003
# Summary of the method: as §1
# LOC_OS01G70970-cb002 = system: LOC_OS01G70970-cb002
# Summary of the method: as §1
# LOC_OS02G07810-cb001 = system: LOC_OS02G07810-cb001
# Summary of the method: as §1
# LOC_OS02G08530-cb003 = system: LOC_OS02G08530-cb003
# Summary of the method: as §1
# LOC_OS02G14120-cb001 = system: LOC_OS02G14120-cb001
# Summary of the method: as §1
# LOC_OS02G17970-cb001 = system: LOC_OS02G17970-cb001
# Summary of the method: as §1
# LOC_OS02G45750-cb003 = system: LOC_OS02G45750-cb003
# Summary of the method: as §1
# LOC_OS02G54510-cb004 = system: LOC_OS02G54510-cb004
# Summary of the method: as §1
# LOC_OS03G04050-cb001 = system: LOC_OS03G04050-cb001
# Summary of the method: as §1
# LOC_OS03G12390-cb001 = system: LOC_OS03G12390-cb001
# Summary of the method: as §1
# LOC_OS03G27990-cb004 = system: LOC_OS03G27990-cb004
# Summary of the method: as §1
# LOC_OS03G50450-cb001 = system: LOC_OS03G50450-cb001
# Summary of the method: as §1
# LOC_OS03G50810-cb003 = system: LOC_OS03G50810-cb003
# Summary of the method: as §1
# LOC_OS04G35114-cb001 = system: LOC_OS04G35114-cb001
# Summary of the method: as §1
# LOC_OS04G38480-cb003 = system: T1, LOC_OS04G38480-cb003
# T1 sequence (whole entry): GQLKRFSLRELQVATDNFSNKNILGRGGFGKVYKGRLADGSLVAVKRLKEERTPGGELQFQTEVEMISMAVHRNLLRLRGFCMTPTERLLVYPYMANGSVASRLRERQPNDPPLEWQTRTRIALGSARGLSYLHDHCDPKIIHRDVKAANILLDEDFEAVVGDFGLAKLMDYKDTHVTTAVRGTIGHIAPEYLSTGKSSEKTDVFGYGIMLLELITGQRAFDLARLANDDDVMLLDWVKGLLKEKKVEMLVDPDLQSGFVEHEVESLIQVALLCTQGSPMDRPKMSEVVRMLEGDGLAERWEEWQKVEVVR
# Summary of the method: as §1
# LOC_OS04G41100-cb001 = system: T2, LOC_OS04G41100-cb001
# T2 sequence (whole entry): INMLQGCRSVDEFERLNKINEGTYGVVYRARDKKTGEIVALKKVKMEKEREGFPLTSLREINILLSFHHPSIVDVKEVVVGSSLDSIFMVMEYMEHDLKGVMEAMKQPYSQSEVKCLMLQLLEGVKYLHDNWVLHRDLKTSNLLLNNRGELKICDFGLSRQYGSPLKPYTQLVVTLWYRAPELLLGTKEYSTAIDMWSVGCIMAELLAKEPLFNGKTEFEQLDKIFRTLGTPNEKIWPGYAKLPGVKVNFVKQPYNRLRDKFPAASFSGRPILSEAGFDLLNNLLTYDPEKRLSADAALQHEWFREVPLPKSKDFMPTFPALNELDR
# Summary of the method: as §1
# 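Further: purified Escherichia coli-expressed rice kinase domain construct.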
Compound,thermal shift delta Tm (LOC_OS01G57100-cb003) [°C],thermal shift delta Tm (LOC_OS01G60330-cb001) [°C],thermal shift delta Tm (LOC_OS01G60700-cb002) [°C],thermal shift delta Tm (LOC_OS01G63280-cb003) [°C],thermal shift delta Tm (LOC_OS01G67340-cb003) [°C],thermal shift delta Tm (LOC_OS01G70970-cb002) [°C],thermal shift delta Tm (LOC_OS02G07810-cb001) [°C],thermal shift delta Tm (LOC_OS02G08530-cb003) [°C],thermal shift delta Tm (LOC_OS02G14120-cb001) [°C],thermal shift delta Tm (LOC_OS02G17970-cb001) [°C],thermal shift delta Tm (LOC_OS02G45750-cb003) [°C],thermal shift delta Tm (LOC_OS02G54510-cb004) [°C],thermal shift delta Tm (LOC_OS03G04050-cb001) [°C],thermal shift delta Tm (LOC_OS03G12390-cb001) [°C],thermal shift delta Tm (LOC_OS03G27990-cb004) [°C],thermal shift delta Tm (LOC_OS03G50450-cb001) [°C],thermal shift delta Tm (LOC_OS03G50810-cb003) [°C],thermal shift delta Tm (LOC_OS04G35114-cb001) [°C],thermal shift delta Tm (LOC_OS04G38480-cb003) [°C],thermal shift delta Tm (LOC_OS04G41100-cb001) [°C]
CCc1cccc(CC)c1NC(=O)N1Cc2[nH]nc(NC(=O)c3ccc(N4CCN(C)CC4)cc3)c2C1,0.59,0.73,0.44,0.43,-0.29,0.21,0.66,0.96,4.48,0.32,2.47,0.46,0.29,4.75,0.09,0.27,2.53,4.67,0.61,0.62
C=CC(=O)Nc1ccc2ncnc(Nc3ccc(OCc4cccc(F)c4)c(Cl)c3)c2c1,5.43,8.4,1.59,0,4.19,3.43,2.95,1.07,2.45,2.87,2.15,0.29,1.39,2.82,1.09,1.56,1.76,1.62,4.58,1.61
CC1=C(C(=O)Nc2cc3cn[nH]c3cc2F)C(c2ccc(C(F)(F)F)cc2)CC(=O)N1 (stereo not given),1.21,0.48,0.2,2.09,-0.48,0.04,0.72,0.55,0.25,0.19,0.16,0.13,0.03,0.32,-0.07,0.15,0.56,0.15,0,0.48
Nc1nc(N)c2nc(-c3cccc(O)c3)c(-c3cccc(O)c3)nc2n1,2.01,3.89,1.27,0.44,-0.24,0.19,1.52,0.91,1.95,1.03,0.83,0.31,0.2,0.79,1.44,0.33,0.34,0.99,1.12,0.63
CC[C@@H]1C(=O)N(C)c2cnc(Nc3ccc(C(=O)NC4CCN(C)CC4)cc3OC)nc2N1C1CCCC1,0.75,2.55,0.69,-0.22,-0.4,0.34,0.2,1.93,0.27,0.02,1.12,0.21,0.16,2.23,-0.16,-0.26,0.11,0.67,-0.31,0.39
Cn1cc(-c2cnn3c(N)c(Br)c([C@@H]4CCCNC4)nc23)cn1,-0.78,1.36,0.1,0.91,0.29,0.3,2.88,0.14,3.6,-0.03,2.88,0.55,0.3,0.78,0.85,0.38,1.12,1.17,2.62,0.97
COc1ccc(-c2nc(N3CCOCC3)c3sc(CN(C)c4ncc(C(=O)NO)cn4)cc3n2)cn1,2.79,1.04,0.58,0.34,0.21,0.21,1.31,0.97,0.54,0.14,0.52,0.27,0.23,-0.11,0.18,-0.05,0.23,0.64,0.82,0.24
